For 14 molecules, growth results are on record in PubChem BioAssay (NCI).

Compounds without any hit were thinned out: in the full panel of roughly 83,000, 20% have a hit.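 Single-concentration screen, 48 h exposure, 96-well plates. Endpoint: percent growth. Below 10 = active.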 Values without a mark were called inactive. Activity calls are given as the source filed them.

Test systems include HCT-15 colon; HT29 colon; SNB-75 CNS; U251 CNS; PC-3 prostate; SK-MEL-5 melanoma; UACC-62 melanoma; LOX IMVI melanoma; SK-MEL-28 melanoma.
Holding throughout (assay): NCI-60 one-dose screen, 48 h (100 = growth as untreated, 0 = no growth, -100 = all killed)
Details in all cases: 10 µM unless noted

With `Cn1ncc2c(N)nc(Oc3ccccc3-c3ccccc3)nc21`, the growth is 10.7% with HCT-15 colon; 14.9% in the test on HT29 colon; 8.98% (active) in the test on SNB-75 CNS; 32.6% in the test on U251 CNS; 58.5% in the test with PC-3 prostate; 0.935% (active) with SK-MEL-5 melanoma. Further, the growth is 26.3% in the test on UACC-62 melanoma, 34.7% with LOX IMVI melanoma and 53.7% in the test on SK-MEL-28 melanoma.
In the case of `O=C1NC(=NC23CC4CC(CC(C4)C2)C3)N/C1=C\c1ccc2ncccc2c1`, the growth in the test with HCT-15 colon is -12% (active); in the test with HT29 colon it was 1.49% (active); in the test with SNB-75 CNS, -66.3% (active); with U251 CNS, -63.7% (active); with PC-3 prostate, -48.1% (active); in the test with SK-MEL-5 melanoma, -9.19% (active). Moreover, the values for the growth in the test with UACC-62 melanoma, with LOX IMVI melanoma and in the test on SK-MEL-28 melanoma were 23.6%, -76.9% (active) and -3.01% (active), respectively.
Turning to `N/C(=N\c1nc2ccccc2s1)NC(=O)Nc1ccccc1[N+](=O)[O-]`, the growth with HCT-15 colon is 5.8% (active); with HT29 colon, -31.5% (active); in the test on SNB-75 CNS, 19.5%; with U251 CNS it was 7.5% (active); in the test on PC-3 prostate, 29.3%; in the test on SK-MEL-5 melanoma, -21.5% (active). The values for the growth in the test with UACC-62 melanoma, in the test with LOX IMVI melanoma and in the test with SK-MEL-28 melanoma were 12%, 10% and 51%, respectively.
For the molecule `COc1ccc(-c2nc3ccccc3n2CC(=O)N=Nc2c(O)[nH]c3ccc(OC)cc23)cc1`, the growth in the test with HCT-15 colon is 43.7%; in the test on HT29 colon, 0.298% (active); in the test with SNB-75 CNS it was 73%; with U251 CNS, 96.6%; in the test on PC-3 prostate, 64.8%; with SK-MEL-5 melanoma it was 22.9%. Moreover, the growth is 81.6% in the test with UACC-62 melanoma, 56.8% with LOX IMVI melanoma and 81.2% in the test with SK-MEL-28 melanoma.
Regarding `COc1cc(C2CC(c3cc(OC)c(OC)c(OC)c3)=Nc3c(N)nc(N)nc3N2)ccc1Oc1nc(Nc2ccc(F)cc2)nc(N(C)C)n1` (centres undefined), the growth in the test with HCT-15 colon was 4.98% (active); with HT29 colon, 7.02% (active); in the test with SNB-75 CNS, 55.9%; with U251 CNS, 56.4%; in the test on PC-3 prostate, 33.8%; with SK-MEL-5 melanoma, 36%. Further, the figures for the growth in the test with UACC-62 melanoma, with LOX IMVI melanoma and in the test with SK-MEL-28 melanoma were 83.6%, 10.3% and 74%, respectively.
In the case of `COC(=O)c1c(C(=O)OC)c2ccc3c4ccccc4ccc3n2c1C(=O)C(C)Br` (centres undefined), the growth in the test on HCT-15 colon is 9.95% (active); in the test on HT29 colon, 24%; with SNB-75 CNS, 94.3%; in the test with U251 CNS, 23.9%; with PC-3 prostate, 47.1%; in the test on SK-MEL-5 melanoma, 24.4%. For the same molecule, the growth was 33.5% in the test with UACC-62 melanoma, -5.75% (active) in the test on LOX IMVI melanoma and 65.4% in the test on SK-MEL-28 melanoma.
In the case of `Cn1cc(-c2cc(N)n3nc(-c4c[nH]c5ccccc45)cc3n2)c2cc(Cl)ccc21`, the growth with HCT-15 colon was -77.3% (active); with HT29 colon, -51.4% (active); in the test with SNB-75 CNS it was -14.7% (active); in the test on U251 CNS, -94.7% (active); with PC-3 prostate, -27.2% (active); in the test on SK-MEL-5 melanoma, -97.6% (active). Also, the growth was -76.9% (active) in the test with UACC-62 melanoma, -82.5% (active) with LOX IMVI melanoma and -90.2% (active) in the test on SK-MEL-28 melanoma.
Take `Cc1oc(-c2ccccc2)nc1CN[C@@H]1C[C@@H]2C[C@H]([C@H]1C)C2(C)C`: the growth in the test on HCT-15 colon was 18.8%; in the test on HT29 colon, 7.34% (active); with SNB-75 CNS, 79.2%; in the test with U251 CNS, 41.2%; in the test with PC-3 prostate, 30.8%; in the test on SK-MEL-5 melanoma it was -94.1% (active). The growth in the test on UACC-62 melanoma was -32.6% (active); in the test on LOX IMVI melanoma, -95.5% (active); in the test with SK-MEL-28 melanoma, 2.07% (active).
For the molecule `CCOc1ccc(-c2cc(-c3cc(C(C)C)c(O)cc3C)nn2-c2ccc(S(N)(=O)=O)cc2)cc1`, the growth was 4.81% (active) in the test with HCT-15 colon; 98.5% in the test on HT29 colon; 32.6% in the test on SNB-75 CNS; 27.8% in the test on U251 CNS; 42.4% with PC-3 prostate; 26.3% with SK-MEL-5 melanoma. In addition, the growth in the test with UACC-62 melanoma was 24%; in the test with LOX IMVI melanoma, 17.9%; in the test with SK-MEL-28 melanoma, 58.5%.
For the molecule `ClC(Cn1ncc2c(Nc3cccc(Br)c3)nc(SCCN3CCOCC3)nc21)c1ccc(Br)cc1` (centres undefined), the growth in the test on HCT-15 colon is -76.9% (active); with HT29 colon it was -43% (active); with SNB-75 CNS, 59.8%; with U251 CNS, -4.38% (active); in the test with PC-3 prostate, 21.3%; with SK-MEL-5 melanoma, -89.9% (active). The growth with LOX IMVI melanoma is -89.4% (active); with SK-MEL-28 melanoma, -46.4% (active).
In the case of `COC(=O)c1cccc(Oc2ccc(NC(=O)Nc3cc(C(F)(F)F)ccc3F)cc2)c1`, the growth was 62% in the test with HCT-15 colon; 62.9% in the test with HT29 colon; -34.1% (active) with SNB-75 CNS; 40.4% in the test with U251 CNS; 69.9% in the test with PC-3 prostate; 94.5% in the test on SK-MEL-5 melanoma. Besides, the growth with UACC-62 melanoma is 69.6%; in the test with LOX IMVI melanoma it was 79.5%.
With `CC1=NN(C2=NC(=O)C(CC(=O)Nc3ccccc3C(F)(F)F)S2)C(c2ccc(N(C)C)cc2)C1` (centres undefined), the growth was 17.1% in the test on HCT-15 colon; 40.8% in the test on HT29 colon; 54.9% in the test on SNB-75 CNS; 49.3% in the test on U251 CNS; 34.6% with PC-3 prostate; 43.4% in the test with SK-MEL-5 melanoma. Also, the growth with UACC-62 melanoma is 41.4%; in the test on LOX IMVI melanoma, 46.3%; with SK-MEL-28 melanoma it was 42%.
As for `c1n[nH]cc1-c1nc2ccc3[nH]ncc3c2c2c1CC1(CCOCC1)CC2`, the growth with HCT-15 colon was 39%; in the test on HT29 colon, 25.9%; in the test with SNB-75 CNS it was 6.74% (active); with U251 CNS, 29.3%; in the test on PC-3 prostate, 47.4%; in the test with SK-MEL-5 melanoma, 29%. Further, the growth with UACC-62 melanoma is 14%; with LOX IMVI melanoma it was 29.2%; with SK-MEL-28 melanoma it was 27.1%.
In the case of `O=C(Nc1ccc(Cl)c(C(F)(F)F)c1)N1CCN(c2cc(-c3cn(-c4ccccc4)nc3-c3cccc(O)c3)ccn2)CC1`, the growth in the test on HCT-15 colon was -7.34% (active); with HT29 colon, -35.3% (active); with SNB-75 CNS it was 5.08% (active); with U251 CNS, 11.8%; in the test with PC-3 prostate, 6.31% (active); with SK-MEL-5 melanoma, -97.2% (active). The figures for the growth in the test with UACC-62 melanoma, with LOX IMVI melanoma and in the test on SK-MEL-28 melanoma were -88.6% (active), -76.9% (active) and -24.8% (active), respectively.
